# Compound activity deposited in PubChem BioAssay by National Center for Advancing Translational Sciences (NCATS).
# VP16 counter – VP16 counterscreen qHTS for inhibitors of ROR gamma transcriptional activity; Drosophila S2 Gal4-VP16 UAS-luciferase, luminescence, 20 h; Potency, µM (series often up to 53.6 µM), without a hit: top-dose activity, negative = inhibition, hits mostly inhibitors; hit rate 3.5% among 310,000; AID 2546, 2010;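 note: Gal4-VP16 expression switched on by copper sulfate through the metallothionein promoter; potency is the fitted concentration of half-maximal effect; nearly all actives have a fitted effect of over 50% in size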
# GALK inh – qHTS Assay for Inhibitors of Human Galactokinase (GALK). Purified GALK, Kinase-Glo residual ATP luminescence. Potency, µM (doses to about 57.5 µM), inactives show at the highest dose activity change, negative = inhibition, usual class: inhibitors. hit rate 0.007% among 270,000. AID 1868, 2009; note: potency is the fitted concentration of half-maximal effect
#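 Compounds were pin-transferred into ATP buffer (35 uM final), then GALK plus galactose (5 nM, 100 uM final) was added. After 1 h at room temperature, Kinase-Glo Plus was added and luminescence read after 10 min.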
# Coupling enz – qHTS Assay for Inhibitors of Fructose-1,6-bisphosphate Aldolase from Giardia Lamblia: Coupling assay counterscreen; coupling enzyme system counterscreen, AmpLite Red fluorescence; activity change, negative = inhibition, % at 58.2 µM, hits read low; hit rate 0.67% among 290,000; AID 2472, 2010; in the data active = activity change below about -30%
#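 Counterscreen lacking aldolase: glyceraldehyde-3-phosphate coupling-enzyme reagent preincubated 10 min at RT with compound (at 57.5 uM final), then substrate/coupling system with AmpLite Red added; fluorescence read at 525/598 nm after 20 min RT.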
# TrxR1 inh – qHTS Assay for Inhibitors of Mammalian Selenoprotein Thioredoxin Reductase 1 (TrxR1): qHTS. recombinant rTrxR1, NADPH fluorescence consumption, selenite substrate. Potency, µM (series often up to 114 µM), inactives show at the top dose activity change, negative = inhibition, hits mostly inhibitors. hit rate 1% among 390,000. Thioredoxin reductase 1, cytoplasmic (Rattus norvegicus), O89049; note: potency is the fitted concentration of half-maximal effect; nearly all actives have a fitted effect of over 65% in size
# Target sequence (O89049 whole entry, looked up): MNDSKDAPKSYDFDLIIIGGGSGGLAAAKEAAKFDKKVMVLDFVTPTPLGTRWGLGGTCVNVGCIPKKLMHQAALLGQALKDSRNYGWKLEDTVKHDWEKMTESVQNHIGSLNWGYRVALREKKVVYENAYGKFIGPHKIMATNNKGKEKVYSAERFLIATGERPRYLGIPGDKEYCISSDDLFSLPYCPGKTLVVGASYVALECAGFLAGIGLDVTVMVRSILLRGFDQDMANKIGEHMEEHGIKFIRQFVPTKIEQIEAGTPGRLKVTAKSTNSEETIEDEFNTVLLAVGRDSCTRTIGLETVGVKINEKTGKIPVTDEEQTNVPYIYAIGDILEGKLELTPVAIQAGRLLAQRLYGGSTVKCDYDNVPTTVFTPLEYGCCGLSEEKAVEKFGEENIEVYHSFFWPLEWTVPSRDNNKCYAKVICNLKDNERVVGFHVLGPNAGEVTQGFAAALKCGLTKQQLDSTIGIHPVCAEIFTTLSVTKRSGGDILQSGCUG
#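 Rat TrxR1 (90 nM in the dispensed reagent) was pre-reduced with 400 uM NADPH for 5 min at room temperature, then incubated with compound for 15 min. After 400 uM selenite was added, NADPH fluorescence (Ex 340/Em 450 nm) was followed for 8 min.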
# RORgamma inh – qHTS for inhibitors of ROR gamma transcriptional activity; Drosophila S2 Gal4-RORgamma UAS-luciferase reporter, 20 h; Potency, µM (top dose mostly 53.6 µM), for inactives: at the top dose activity change, negative = inhibition, most hits filed as inhibitors; hit rate 5.4% among 310,000; AID 2551, 2010; note: potency is the fitted concentration of half-maximal effect; nearly all actives have a fitted effect of over 60% in size
#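 ROR gamma transcriptional activity was tracked as Gal4-UAS luciferase output in stably transfected Drosophila Schneider cells, with compound added 1 hr before 700 uM copper sulfate induction and a 20 hr ambient-temperature incubation.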
# TrxR1 substrate – qHTS Assay for Substrates of Mammalian Selenoprotein Thioredoxin Reductase 1 (TrxR1): qHTS. purified TrxR1 substrate turnover, NADPH consumption readout. Thioredoxin reductase 1, cytoplasmic (Rattus norvegicus), O89049. Potency, µM (series often up to 114 µM), inactives show at the top dose activity change, negative = substrate turnover. hit rate 0.01% among 390,000; note: potency is the fitted concentration of half-maximal effect; nearly all actives have a fitted effect of over 50% in size
#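 Rat TrxR1, dispensed at 90 nM, was prereduced with 400 uM NADPH (final) for 5 min at ~22 deg C, then incubated with compound 15 min before 400 uM selenite. A first-read NADPH fluorescence drop versus no-compound background flagged substrates.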
# Numbers without * were called inactive; ? = inconclusive; · = no result given; [ ] = remark or other dose. In the library only some 5.9% were active in any assay of this set; here they are far more common. Unless noted, calls come from the whole dose curve; as a rule, active = well fitted curve in the direction sought with a large enough effect; inconclusive = small, poorly fitted or top-dose-only effect, or another doubt; inactive = no such curve, though single readings can be large; an effect the other way counts as inactive or inconclusive. % is set by controls: 0 for no effect and ±100 for the full control effect.
SMILES,VP16 counter,GALK inh,Coupling enz,TrxR1 inh,RORgamma inh,TrxR1 substrate
COc1ccc(OC)c(NC(=O)COC(=O)/C=C/c2ccco2)c1,·,·,·,-8.6%,·,-3.2%
Nc1ccc2oc(Cc3ccc(Cl)cc3)nc2c1,·,·,·,50.1µM*,·,1.3%
CC(=O)Oc1ccc(N2C(=O)C3C(C2=O)C(C(=O)c2ccc(Cl)cc2)N2CCCC32)cc1 (stereo not drawn),14.1µM*,6.0%,-0.2,-66.3%,-7.8%,13.3%[57.1 µM]
O=C(NC(=S)Nc1ccccn1)c1cncc(Br)c1,7.94µM*,1.8%,5.8,-18.7%,7.94µM*,-2.1%
O=C(COC(=O)c1cccc(S(=O)(=O)N2CCN(c3ccccc3)CC2)c1)NCc1ccco1,10µM*,1.6%,2.4,3.9%[57.1 µM],8.91µM*,5.4%
Cc1cc(C)c(S(C)(=O)=O)c(NN)n1,-22.0%,-1.6%,-2.3,7.9%[57.1 µM],2µM*,-1.1%[57.1 µM]
C=CCN(c1ccccc1)S(=O)(=O)c1cccc(C(=O)Nc2nc3ccccc3[nH]2)c1,4.47µM*,0.3%,-1.4,-6.6%,2.82µM*,-4.7%
CC(=O)Nc1ccc(S(=O)(=O)NCc2ccccn2)cc1,-22.0%,2.4%,3.3,6.4%,3.7%,-0.4%
O=C(NC(=S)Nc1ccc(-c2ccccc2)cc1)c1ccccc1,·,·,·,-8.4%[57.1 µM],·,-2.3%[57.1 µM]
O=C(NC(=S)Nc1cccc([N+](=O)[O-])c1)c1ccccc1,-5.8%,-3.4%,1.2,?,?,-3.0%
Cc1ccc(/C=N/NC(=O)c2ccco2)s1,-6.8%,-4.4%,-3.5,?,?,-16.3%
CN(C)c1ccc(C(O)Cc2nc3ccccc3n2C)cc1 (stereo not drawn),-15.1%,-5.0%,1.4,14.3%,-27.0%,-3.2%
O=C(Nc1ccon1)c1cccc(S(=O)(=O)N2CCCCCC2)c1,0.9%,0.2%,-1.4,-4.7%,32.6%,-8.5%
CC(=O)Oc1ccc(N2C(=O)C3C4C=CC(C5CC45)C3C2=O)cc1[N+](=O)[O-] (stereo not drawn),?,·,2.6,44.7µM*,5.1%,-10.5%
CC(C)=CCc1c(O)cc2oc(C)cc(=O)c2c1O,-18.6%,·,0.5,·,44.8%,·
O=C(NC(=S)Nc1ccccc1C(=O)O)c1cncc(Br)c1,0.1%,-2.7%,3.2,-3.4%[57.1 µM],-1.9%[1.91 µM],5.2%[57.1 µM]
C=CCN1c2ccccc2C(=O)CS1(=O)=O,·,·,·,11.2µM*,·,13.0%[57.1 µM]
Cc1cc(C(=O)N/N=C/c2cc(Br)cc([N+](=O)[O-])c2O)c2ccccc2n1,3.16µM*,·,-0.2,-15.0%,2µM*,-14.8%
COc1ccc(C(=O)Nn2c(SCC(=O)c3ccccc3)nc3ccccc3c2=O)cc1,?,0.5%,1.0,-11.6%,11.2µM*,-11.0%
CC(C)(C)c1ccc(O)c(N=Cc2cc(Br)ccc2O)c1,?,-2.4%,-4.6,5.4%[57.1 µM],10µM*,-8.0%
CC1(C)Cc2c(C#N)c(N)sc(=S)c2CS1,-21.7%,-0.2%,-43.7*,14.1µM*,?,6.1%[57.1 µM]
Cc1ccc(-c2cn(-c3ccccc3F)c(=S)[nH]2)cc1,7.08µM*,·,0.2,-17.4%,1.78µM*,-7.8%
